Screens from PubChem BioAssay.
ERK AVP block = blocks ERK signaling stimulated by vasopressin; Potency, µM (doses to about 57.5 µM), without a hit: at the top dose activity, negative = inhibition, actives largely listed as inhibitors; hit rate 0.99% among 72,000; AID 995; HEK293-V1b, vasopressin-stimulated pERK AlphaScreen; further: nearly all actives have a fitted effect of over 55% in size
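qHTS, compounds titrated on V1b-expressing HEK293 cells. Preincubation 30 min at 37C, vasopressin 25 nM for 5 min, lysis 10 min, bead incubation 5 hr at room temperature.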
Tau filament bind = binders of human tau filaments; recombinant tau filaments, thioflavin S fluorescence, 15 h; filaments grown with octadecylsulfate alongside compound; P10636; Potency, µM (top dose mostly 57.1 µM), for inactives: at the top dose activity change, negative = inhibition; hit rate 2% among 71,000; AID 596;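 further: actives lower thioflavin S fluorescence by blocking filaments or displacing dye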
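Assay mix: 1 uM His-tagged tau, 30 uM sodium octadecylsulfate, thioflavine S dye in HEPES/NaCl/DTT buffer. Compound is added prior to the inducer. Fluorescence after 15 h at 37 C.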
Luciferase inh = inhibitors of firefly luciferase; P08659; purified firefly luciferase, luminescence, 8 min; hit rate 2.2% among 72,000; Potency, µM (titrated, usually from 57.1 µM), for inactives: at the top dose activity change, negative = inhibition, actives largely listed as inhibitors; AID 411; further: nearly all actives have a fitted effect of over 40% in size
Target sequence (P08659 whole entry, looked up): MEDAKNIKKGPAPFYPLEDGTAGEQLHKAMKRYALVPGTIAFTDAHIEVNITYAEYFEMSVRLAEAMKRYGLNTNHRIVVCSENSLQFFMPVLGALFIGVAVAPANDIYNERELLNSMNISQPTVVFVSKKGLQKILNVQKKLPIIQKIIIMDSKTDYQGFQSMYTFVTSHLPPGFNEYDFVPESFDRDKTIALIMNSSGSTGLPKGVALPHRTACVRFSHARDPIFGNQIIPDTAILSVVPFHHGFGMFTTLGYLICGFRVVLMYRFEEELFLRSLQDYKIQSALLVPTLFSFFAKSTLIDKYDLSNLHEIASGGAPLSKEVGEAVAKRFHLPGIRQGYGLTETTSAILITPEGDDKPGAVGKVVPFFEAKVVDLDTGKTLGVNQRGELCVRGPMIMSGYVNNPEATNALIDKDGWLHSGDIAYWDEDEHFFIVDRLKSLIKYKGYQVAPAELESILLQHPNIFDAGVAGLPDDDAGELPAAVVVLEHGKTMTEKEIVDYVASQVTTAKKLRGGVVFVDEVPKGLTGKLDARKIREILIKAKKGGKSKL
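Inhibition of light generation by firefly luciferase from ATP and luciferin was profiled with concentration-response curves per sample, ATP held at 10 uM within the enzyme's linear range. Plates were read by luminescence after an 8-minute ambient incubation.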
PK Bst = modulators of Bacillus stearothermophilus pyruvate kinase | Potency, µM | purified pyruvate kinase, luminescence ATP production; ribose 5-phosphate activator present at AC10 | hit rate 1.2% among 51,000; in the data active means potency below about 11 µM; inconclusive means mostly about 12 µM to 25 µM;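 the screen sought inhibitors and activators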;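 further: scaled between full activation by ribose 5 phosphate and full inhibition by luteolin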
Hsp90 Hop PPI = changes Hsp90-Hop TPR2A binding signal, up or down. AlphaScreen TPR2A-His6 binding biotin-Hsp90 C-terminal peptide. Potency, µM (series often up to 57 µM), inactives show at the top dose activity change, negative = inhibition. hit rate 0.44% among 71,000. AID 595; active means well fitted curve in either direction with a large enough effect; inconclusive means small, poorly fitted or top-dose-only effect, or another doubt
15-hLO inh = 15-hLO (ALOX15) enzyme inhibition. Potency, µM (series often up to 57.1 µM), for inactives: top-dose activity change, negative = inhibition, hits mostly inhibitors. P16050. AID 887. hit rate 1.4% among 74,000. purified 15hLO-1, xylenol orange hydroperoxide absorbance; further: nearly all actives have a fitted effect of over 55% in size
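Inhibition is scored from a chromogenic endpoint. After 15 min enzyme-compound contact, arachidonic acid (50 uM final) reacts 6 min with 40 nM 15hLO-1 at room temperature, then Fe-XO reagent is added for 30 min and absorbance ratio recorded.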
An asterisk follows results filed as active; i = inactive; u = inconclusive; x = no result shown; ! = not confirmed by another sample; [ ] = another dose, or the depositor's remark. This is a sample that favours compounds with a hit; in the whole collection about 6.1% have one here. Unless noted, the call rests on the fitted dose curve; in most records, active means well fitted curve in the direction sought with a large enough effect; inconclusive means small, poorly fitted or top-dose-only effect, or another doubt; inactive means no such curve, though single readings can be large; an effect the other way counts as inactive or inconclusive. Unless noted, on the % scale 0 is the no-effect control and ±100 the full control effect; potency means the concentration at half of the fitted maximal effect.

SMILES	ERK AVP block	Tau filament bind	Luciferase inh	PK Bst	Hsp90 Hop PPI	15-hLO inh
O=C(COc1ccc(Cl)cc1Cl)NC1CCSC1=O (stereo not given)	2%	6%	25µM*	x	4%	2%
CC(C)Oc1ccc(C(=O)Nc2ccc(N3CCCC3)cc2)cc1	-12%	2µM*	-13%	x	u	1.3µM*
COc1cc(C(=O)Nc2nc(-c3cccs3)cs2)cc(OC)c1OC	3.2µM*	32%	0%	i	-2%	16µM*
COc1cccc(-c2cc(C(=O)Nc3ccccc3SC)no2)c1	16%	30%	20µM*	x	0%	-19%
COc1ccc(O[C@H]2C=C[C@@H](c3ccccc3)O[C@H]2COC(=O)CC/C(C)=N\O[C@@H](C)c2cn([C@H]3COC[C@H]3O)nn2)cc1	-21%[11.5 µM]	x	0%[11.4 µM]	x	x	6%[11.4 µM]
CCOc1ccc2nc(-c3ccccc3)[nH]c2c1	-7%	-6%	3.2µM*	2*	-1%	1%
O=C(O)c1cccc(COc2ccccc2Cl)c1	-10%	5%	6.3µM*	6.7*	-4%	4%
COc1cc(CN2CCC(C(=O)NC3CCCC3)CC2)cc(OC)c1O	15%	7%	1%	>57	-9%	25µM*
O=C1C=C(NCc2ccc(Cl)cc2)CC(c2ccco2)C1 (stereo not given)	-7%	-8%	2%	x	0%	-16%
COc1ccccc1-c1cncnc1Nc1ccccc1	-20%	-5%	1%[2.29 µM]	x	-3%	25µM*
COc1cccc2sc(Nc3nnc(-c4cccs4)o3)nc12	8%	52%	16µM*	>57	5%	28%
O=C(Nc1nccs1)C1CCCN1S(=O)(=O)c1ccc(Cl)cc1 (stereo not given)	-7%	2%	2%	10*	-1%	5%
CC(C)n1cnc2cc(NCc3nc4ccccc4n3C)ccc21	-17%	15%	13µM*	x	-10%	19%
COc1ccccc1CN1CC2(CCN(S(C)(=O)=O)CC2)C1	9%	1%	2%[11.4 µM]	x	1%	5%
CC(=O)Nc1ccc(-c2nc3c(C)cccc3[nH]2)cc1	-4%	2%	3.2µM*	x	-1%	-13%
N#Cc1cccc(-c2cc(NCc3cccs3)ncn2)c1	13µM*	-5%	-1%[2.29 µM]	x	5%	u
CSC(N)=NCCC[C@@H](N)C(=O)O	4%	-1%	-1%	x	-9%	10%
Cc1c(Cc2ccccc2)sc(N)c1C(N)=O	3%	16µM*	-1%	x	-11%	u
Cc1c(C(=O)OCC2CCCO2)[nH]c2c1C(=O)CC(c1ccc(N(C)C)cc1)C2 (stereo not given)	25µM*	53%	-6%	x	u	-5%
CCOc1cc(C)c(S(=O)(=O)NC2CCCCC2)cc1C	-11%	10µM*	5%	>57	0%	-18%
Fc1ccccc1	7%	-4%	x	x	-3%	0%
O=C(c1ccco1)N1CCC2(CCN(Cc3cc(C(F)(F)F)cc(C(F)(F)F)c3)CC2)CC1	2%	0%	0%[11.4 µM]	x	-8%	-8%
COc1ccc(O)c(-c2[nH]ncc2C(=O)c2ccccc2)c1	-12%	-17%	0%	>57	-8%	-3%
CC1CCC2C(=O)OC(CN=[N+]=[N-])CN2C1c1ccc(Br)cc1 (stereo not given)	0%[11.5 µM]	x	x	x	x	5%[11.4 µM]
Cc1cc(-n2c(C)cc(C(=O)CSc3ncnc4ccccc34)c2C)no1	20µM*	-8%	-3%	>57	-2%	-8%
SMILES	ERK AVP block	Tau filament bind	Luciferase inh	PK Bst	Hsp90 Hop PPI	15-hLO inh
CC(=O)N=C(N)Sc1nc2ccccc2[nH]1	x	x	13µM*	u	x	x
CC(=O)OC[C@H]1O[C@@H](O/N=C(\C)CCN2CCCc3nc(C)c(C)cc32)[C@H](OC(C)=O)[C@@H](OC(C)=O)[C@H]1OC(C)=O	8%[11.5 µM]	x	1%[11.4 µM]	x	x	3%[11.4 µM]
O=C(O)c1cc2c(ccc3ccccc32)o1	x	x	x	x	x	-2%
Cc1cccc(NC(=O)c2ccccc2C(=O)O)c1	-14%	-8%	0%	x	-2%	5%
C[Si](C)(C)C#Cc1ccccc1NC(=S)Nc1ccccc1	9%	u	x	x	-15%	x
COc1ccccc1CN1CCC2(CC1)CCN(C(=O)c1cc(C(F)(F)F)cc(C(F)(F)F)c1)CC2	-8%	-20%	3%[11.4 µM]	x	-2%	3%
Cc1nc(N2CCOCC2)c2nc(-c3ccccc3)n(CCN3CCOCC3)c2n1	-8%	-14%	x	x	-2%	6%
N#C/C(=C\c1ccc(O)c(O)c1)C(=O)NCCCc1ccccc1	u	-18%	-1%[25.5 µM]	>11	5µM*!	2.5µM*
c1csc(CSc2nc3ccccc3s2)c1	1%	-8%	-20%	>57	u	-7%
O=C(CN1C(=O)c2cccc3cccc1c23)NCc1ccc2c(c1)OCO2	10%	84%	2%	2.8*	1%	-7%
COC(=O)c1c(OC)cc2c(c1C)Oc1c(Cl)c(OC(C)=O)c(Cl)c(C)c1C(=O)O2	17%	x	x	x	x	-4%
COc1ccc(Cl)cc1N=Cc1c(O)cc(C)oc1=O	x	x	0%[25.5 µM]	>11	x	x
CN(C)c1ncnc2ccc(-c3cccc(C#N)c3)cc12	-18%	-3%	1%[2.29 µM]	x	-8%	7%
Cc1cc(C)c2c(c1)-c1c(ssc1=S)C(C)(C)N2C(=O)CSc1nncn1C	-20%	2µM*	-2%	x	-27%[11 µM]	u
CC(CN1c2ccccc2Sc2ccccc21)N(C)C (stereo not given)	27%	x	-1%[25.5 µM]	>26	x	-19%
COc1ccc2c(c1)N(C[C@@H](C)CN(C)C)c1ccccc1S2	55%[25.7 µM]	10µM*	8%[25.5 µM]	x	-7%[26 µM]	-3%[25.6 µM]
COc1cccc(NC(=O)CSc2nnc(-c3cc(C)n(-c4ccccc4)c3C)o2)c1	-26%	37%	-22%	x	-9%	-26%
O=C(Nc1ccc(-c2cn3ccsc3n2)cc1)C1CC1	-1%	-8%	6.3µM*	4.9*	-5%	-5%
O=C(O)C1CC(C2CCCCN2)CN2CCCCC12 (stereo not given)	-9%	x	x	x	x	-4%
COC(=O)C/C=C\[C@@H](C)[C@@H](/C=N\O[C@@H](C)CN1CCCCc2nc(C)c(C)cc21)OC	13%[11.5 µM]	x	1%[11.4 µM]	x	x	2%[11.4 µM]
O=C(CCCSc1nc(-c2ccco2)cc(C(F)(F)F)n1)Nc1ccc2c(c1)OCO2	5%	25µM*	-2%	>57	-9%	-14%
